Values joined by “and” are separate entries in the source; they are usually repeats but may differ in a detail not shown here. Equal entries are not always repeated. Active and inactive are the calls of the source.
Experiments:
Albumin (Bos taurus) = Albumin (Bos taurus) (UniProt P02769); assay: bovine serum albumin binders on microarray, profiling panel, artefact control for SMM control protein annotation, biochemical, small-molecule microarray, Alexa647 label, 635/667 nm fluorescence (AID 1118); conditions: BSA-A647 binding, fluorescence 635 nm, higher = more signal;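 also: score merges 667 nm emission intensity and signal-to-noise per printed compound spot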
[1] = small-molecule microarray binders of probe aXIP, primary screen, biochemical, NeuroSMM set, 635/667 nm fluorescence (AID 1119); conditions: higher = more signal, called active from +8 up or from −8 down;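 also: probe is the protein aXip251-270 applied at 1 µg/mL to compound-printed slides; binding of probe to printed compounds measured as 667 nm fluorescence plus signal to noise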
[2] = small-molecule binders of probe aNOTCH3, primary screen, biochemical, small-molecule microarray, 635/667 nm fluorescence (AID 1120); conditions: higher = more signal;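 also: probe is a biotin-tagged antibody raised against NOTCH3 rather than NOTCH3 protein; score merges spot fluorescence near 667 nm with spot signal to noise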
[3] = small-molecule binders of probe aNOTCH2, primary screen, biochemical, small-molecule microarray, 635/667 nm fluorescence (AID 1121); conditions: higher = more signal;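 also: score merges feature fluorescence read at 667 nm with its signal to noise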
[4] = biological target: Carbonic anhydrase 2 (Homo sapiens) (UniProt P00918); assay: CAII small-molecule binders, profiling panel, biochemical, small-molecule microarray, Alexa647-labelled CAII (AID 1122); conditions: CAII-A647 binding fluorescence, higher = more signal
[5] = COS7 lysate on small-molecule microarray, probe aHis, 635 nm (AID 1123); conditions: COS7 cell lysate, fluorescence, higher = more signal;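 also: z-score combines 667nm fluorescence intensity with signal-to-noise per printed compound spot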
[6] = compound binding in COS7 lysate, probe aLAP1, primary screen, cell lysate, small-molecule microarray (AID 1124); conditions: probe aLAP1, fluorescence, higher = more signal;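 also: lysate comes from COS7 cells expressing LAP1 and is applied at 0.3 µg/mL; score merges spot fluorescence near 667 nm with signal-to-noise over triplicate slides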
Sam68 (KHDRBS1) = assay: Sam68 small-molecule binders, primary screen, biochemical, small-molecule microarray, 635 nm fluorescence (AID 1125); conditions: small-molecule microarray binding, higher = more signal;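 also: score merges 667 nm channel intensity with signal to noise over triplicate slides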
[7] = system: Chordin-like protein 2 (CHRDL2); assay: CHRDL2 small-molecule binders, primary screen, biochemical, small-molecule microarray, 635 nm fluorescence (AID 1126); conditions: small-molecule microarray binding, fluorescence 635 nm; higher = more signal;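 also: printed compound slides probed with Chrdl2 protein at 4 µg/mL for 1 h at 4 C; score merges 667 nm emission intensity with signal to noise over three replicate slides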
[8] = biological target: Concanavalin-A (Canavalia ensiformis) (UniProt P02866); assay: ConA small-molecule binders, primary screen, artefact control for SMM control protein annotation, biochemical, small-molecule microarray, Alexa647 label, 635 nm (AID 1127); conditions: ConA-A647 binding fluorescence, higher = more signal;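 also: z combines 667 nm emission intensity with signal-to-noise across three replicate slides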
Chain of Concanavalin-A (Canavalia ensiformis) (P02866 whole entry, looked up): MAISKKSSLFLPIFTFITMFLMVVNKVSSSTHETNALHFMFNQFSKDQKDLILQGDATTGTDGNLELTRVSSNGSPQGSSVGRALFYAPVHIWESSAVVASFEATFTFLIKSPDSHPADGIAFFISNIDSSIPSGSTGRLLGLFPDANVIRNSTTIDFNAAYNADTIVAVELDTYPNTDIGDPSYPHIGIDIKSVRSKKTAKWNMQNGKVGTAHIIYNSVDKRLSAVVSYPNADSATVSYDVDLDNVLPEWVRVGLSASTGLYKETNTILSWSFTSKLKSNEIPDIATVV

Chain of Albumin (Bos taurus) (P02769 whole entry, looked up): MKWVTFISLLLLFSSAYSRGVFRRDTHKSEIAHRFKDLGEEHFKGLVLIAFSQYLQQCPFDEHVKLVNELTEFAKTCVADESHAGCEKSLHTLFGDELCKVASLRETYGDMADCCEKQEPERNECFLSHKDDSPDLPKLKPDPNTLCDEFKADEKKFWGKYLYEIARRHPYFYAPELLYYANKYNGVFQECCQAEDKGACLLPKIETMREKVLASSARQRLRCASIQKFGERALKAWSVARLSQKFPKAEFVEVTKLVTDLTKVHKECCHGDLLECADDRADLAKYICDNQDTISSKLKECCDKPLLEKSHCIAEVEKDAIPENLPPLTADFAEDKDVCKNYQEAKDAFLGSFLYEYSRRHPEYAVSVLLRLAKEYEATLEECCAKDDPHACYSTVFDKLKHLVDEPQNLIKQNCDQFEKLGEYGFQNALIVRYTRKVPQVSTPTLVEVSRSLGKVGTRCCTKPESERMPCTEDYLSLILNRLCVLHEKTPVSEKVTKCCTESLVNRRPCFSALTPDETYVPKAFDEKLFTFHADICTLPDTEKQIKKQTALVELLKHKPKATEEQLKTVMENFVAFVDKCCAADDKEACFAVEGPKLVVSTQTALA

Structure (SMILES)	composite z-score (Albumin (Bos taurus))	composite Z-score [1]	composite z-score [2]	composite z-score [3]	composite z-score [4]	composite z-score [5]	composite z-score [6]	composite z-score (Sam68 (KHDRBS1))	composite z-score [7]	composite z-score [8]
CC(C)[Si]1(C(C)C)OCc2cc(C3CC3)nc(CCc3ccccc3)c21	-0.367 and -0.0511	-0.145 (inactive) and -0.387 (inactive)	-0.0716 and -0.135	-0.155 and -0.176	-0.344 and 0.027	-0.416 and 0.368	-0.0371 and -0.455	-0.636 and 0.47	0.32 and 0.195	0.211 and 0.513
COC(=O)C1=C(C)N(Cc2ccccc2)C2=C(C(C)=O)C[C@@](O)(C(=O)OC)C(=O)N2[C@@H]1c1ccccc1	0.838 and 0.336	0.397 (inactive) and 0.38 (inactive)	-0.0895 and 0.0597	-0.0921 and -0.118	0.84 and 0.766	0.463 and -0.221	0.0922 and -0.421	1.24 and -0.523	0.571 and 0.377	-0.0847 and -0.495
O=C1C[C@]2(c3ccc([N+](=O)[O-])cc3)C(=O)N(Cc3ccccc3)c3cc(CO)ccc3[C@H]2N1C1CCCCC1	-0.047 and -0.118	0.285 (inactive) and -0.0345 (inactive)	-0.0627 and 0.13	-0.179 and 0.0118	0.272 and 0.439	0.366 and 1.14	0.679 and -0.627	0.802 and 0.377	-0.468 and 0.393	0.28 and 0.772
CCOC(=O)[C@H](CC(C)C)NC(=O)CCC1CC(OC(=O)NCc2cccc3ccccc23)CC2(CCCC(COC(=O)NCc3ccccc3)O2)O1 (stereo not given in full)	-0.294	-0.19 (inactive)	-0.155	-0.152	-0.3	0.043	-0.384	-0.903	-0.139	-0.68
C=CCN(C(=O)C(c1cccs1)N(C(=O)/C=C\C(=O)O)C(C)(C)CO)C(C)(C)C (stereo not given)	0.649 and 0.333	-1.12 (inactive) and 0.108 (inactive)	-0.289 and -0.358	-0.172 and -0.0728	0.786 and 0.805	0.414 and 0.831	-0.68 and 0.64	0.0206 and -0.225	-1.43 and -1.27	-0.625 and -0.54
C=CCN(CCCC)C(=O)C1N(c2c(Cl)cccc2CO)C(=O)C2C(C(=O)O)C3C=CC21O3 (stereo not given)	-0.817 and -0.128	-0.533 (inactive) and 0.273 (inactive)	-0.408 and 0.539	-0.173 and 0.608	-0.748 and 0.955	-0.455 and 1.89	-0.111 and -0.125	-0.818 and -1	-1.4 and -1.99	-1.69 and -2.68
Cc1ccc(S(=O)(=O)N[C@H]2COC(=O)[C@@H](C)COC(=O)[C@H](C)NC(=O)CC=C[C@H]2C)cc1	-0.965	1.17 (inactive)	-0.0931	-0.14	-0.338	-0.49	-0.34	0.122	0.954	-0.681

Reference: PubChem BioAssay
